# Experiments:
# Settings in all cases: DSSO, in cells
# [1] = molecular target: HSPA9 (UniProt P38646)
# [2] = molecular target: ITGB5 (UniProt P18084)
# [3] = molecular target: MDH2 (UniProt P40926)
# [4] = molecular target: KCMF1 (UniProt Q9P0J7)
# [5] = molecular target: ITGA3 (UniProt P26006)
# [6] = molecular target: ITGA6 (UniProt P23229)
# [7] = molecular target: SLC3A2 (UniProt P08195)
# [8] = molecular target: TMX1 (UniProt Q9H3N1)
# [9] = molecular target: IDH3A (UniProt P50213)
# [10] = molecular target: HNRNPM (UniProt P52272)
# [11] = molecular target: NONO (UniProt Q15233)
# [12] = molecular target: PCBP2 (UniProt Q15366)
# [13] = molecular target: MCM2 (UniProt P49736)
# [14] = molecular target: MCM5 (UniProt P33992)
# [15] = molecular target: MLEC (UniProt Q14165)
# [16] = molecular target: PDIA5 (UniProt Q14554)
# [17] = molecular target: STT3A (UniProt P46977)
# [18] = molecular target: STT3B (UniProt Q8TCJ2)
# [19] = molecular target: MRTO4 (UniProt Q9UKD2)
# [20] = molecular target: RSL24D1 (UniProt Q9UHA3)
# [21] = molecular target: MTHFD2 (UniProt P13995)
# [22] = molecular target: MTPAP (UniProt Q9NVV4)
# [23] = molecular target: MYBBP1A (UniProt Q9BQG0)
# [24] = molecular target: RPL7L1 (UniProt Q6DKI1)
# [25] = molecular target: SERBP1 (UniProt Q8NC51)
# [26] = molecular target: MYDGF (UniProt Q969H8)
# [27] = molecular target: MYEF2 (UniProt Q9P2K5)
# [28] = molecular target: MYL6 (UniProt P60660)
# [29] = molecular target: MYO18A (UniProt Q92614)
# [30] = molecular target: NAA15 (UniProt Q9BXJ9)
# [31] = molecular target: NAT10 (UniProt Q9H0A0)
# [32] = molecular target: NCAPH (UniProt Q15003)
# [33] = molecular target: NCBP1 (UniProt Q09161)
# [34] = molecular target: NDRG1 (UniProt Q92597)
# [35] = molecular target: NDUFA12 (UniProt Q9UI09)
# [36] = molecular target: NDUFS1 (UniProt P28331)
# [37] = molecular target: NIPSNAP1 (UniProt Q9BPW8)
# [38] = molecular target: NOC3L (UniProt Q8WTT2)
# [39] = molecular target: NOL7 (UniProt Q9UMY1)
# [40] = molecular target: NOLC1 (UniProt Q14978)
# [41] = molecular target: UTP11 (UniProt Q9Y3A2)
# [42] = molecular target: NOP16 (UniProt Q9Y3C1)
# [43] = molecular target: NOP53 (UniProt Q9NZM5)
# [44] = molecular target: NUCB2 (UniProt P80303)
# [45] = molecular target: NUP160 (UniProt Q12769)
# [46] = molecular target: NUP205 (UniProt Q92621)
# [47] = molecular target: NUP58 (UniProt Q9BVL2)
# [48] = molecular target: NUP93 (UniProt Q8N1F7)
# [49] = molecular target: P4HA1 (UniProt P13674)
# [50] = molecular target: PDIA3 (UniProt P30101)
# [51] = molecular target: PPIB (UniProt P23284)
# [52] = molecular target: P4HB (UniProt P07237)
# Chain of P4HB (P07237 whole entry): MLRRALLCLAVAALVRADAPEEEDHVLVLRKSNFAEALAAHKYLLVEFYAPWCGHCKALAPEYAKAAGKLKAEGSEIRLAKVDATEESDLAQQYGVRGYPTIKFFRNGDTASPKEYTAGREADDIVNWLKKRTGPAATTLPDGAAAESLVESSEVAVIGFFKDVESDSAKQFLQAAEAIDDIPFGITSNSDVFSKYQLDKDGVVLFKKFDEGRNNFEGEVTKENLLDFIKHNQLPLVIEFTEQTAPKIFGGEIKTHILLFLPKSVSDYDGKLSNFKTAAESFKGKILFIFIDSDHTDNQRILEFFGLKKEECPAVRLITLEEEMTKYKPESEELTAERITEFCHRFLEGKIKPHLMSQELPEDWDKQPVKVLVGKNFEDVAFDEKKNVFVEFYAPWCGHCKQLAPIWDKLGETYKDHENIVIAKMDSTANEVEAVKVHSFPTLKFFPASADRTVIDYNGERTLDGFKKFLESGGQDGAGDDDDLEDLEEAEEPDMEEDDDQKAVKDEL
# [53] = molecular target: PA2G4 (UniProt Q9UQ80)
# [54] = molecular target: PAM16 (UniProt Q9Y3D7)
# [55] = molecular target: PCCB (UniProt P05166)
# [56] = molecular target: PDAP1 (UniProt Q13442)
# [57] = molecular target: PDIA4 (UniProt P13667)
# [58] = molecular target: PDIA6 (UniProt Q15084)
# [59] = molecular target: PHF5A (UniProt Q7RTV0)
# [60] = molecular target: SF3B5 (UniProt Q9BWJ5)
# [61] = molecular target: POLDIP2 (UniProt Q9Y2S7)
# [62] = molecular target: POLR1E (UniProt Q9GZS1)
# [63] = molecular target: PPIL4 (UniProt Q8WUA2)
# [64] = molecular target: PRPF31 (UniProt Q8WWY3)
# [65] = molecular target: PRPF8 (UniProt Q6P2Q9)
# [66] = molecular target: USP39 (UniProt Q53GS9)
# [67] = molecular target: PRPF6 (UniProt O94906)
# Chain of PRPF6 (O94906 whole entry): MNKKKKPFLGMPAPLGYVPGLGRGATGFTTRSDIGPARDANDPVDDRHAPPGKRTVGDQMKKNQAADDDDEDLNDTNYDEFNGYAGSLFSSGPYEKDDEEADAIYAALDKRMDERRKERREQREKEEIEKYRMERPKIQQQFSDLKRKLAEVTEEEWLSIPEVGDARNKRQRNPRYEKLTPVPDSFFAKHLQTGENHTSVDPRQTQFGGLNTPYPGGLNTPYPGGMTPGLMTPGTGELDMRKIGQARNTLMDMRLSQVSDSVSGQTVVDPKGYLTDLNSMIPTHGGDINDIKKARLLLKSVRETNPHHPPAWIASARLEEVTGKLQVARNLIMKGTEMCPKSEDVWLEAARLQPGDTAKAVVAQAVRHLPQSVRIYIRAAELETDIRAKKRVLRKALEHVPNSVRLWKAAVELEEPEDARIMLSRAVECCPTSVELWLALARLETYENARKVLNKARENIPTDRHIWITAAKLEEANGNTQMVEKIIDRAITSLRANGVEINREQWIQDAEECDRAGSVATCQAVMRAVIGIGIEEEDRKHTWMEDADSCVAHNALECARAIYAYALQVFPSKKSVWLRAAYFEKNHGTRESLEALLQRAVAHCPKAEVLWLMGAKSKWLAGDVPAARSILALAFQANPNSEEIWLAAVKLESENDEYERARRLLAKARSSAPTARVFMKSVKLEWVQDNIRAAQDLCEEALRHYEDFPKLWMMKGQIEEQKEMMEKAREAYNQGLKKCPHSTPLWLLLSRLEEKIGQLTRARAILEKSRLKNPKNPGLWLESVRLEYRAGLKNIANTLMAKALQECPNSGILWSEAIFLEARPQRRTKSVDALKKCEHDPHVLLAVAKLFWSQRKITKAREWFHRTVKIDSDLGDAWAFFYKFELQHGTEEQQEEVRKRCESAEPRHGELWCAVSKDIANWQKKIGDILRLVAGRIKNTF
# Chain of P4HB, P07237 (P07237 whole entry): as the sequence (P07237 whole entry) above
# Chain of ITGB1, P05556 (P05556 whole entry): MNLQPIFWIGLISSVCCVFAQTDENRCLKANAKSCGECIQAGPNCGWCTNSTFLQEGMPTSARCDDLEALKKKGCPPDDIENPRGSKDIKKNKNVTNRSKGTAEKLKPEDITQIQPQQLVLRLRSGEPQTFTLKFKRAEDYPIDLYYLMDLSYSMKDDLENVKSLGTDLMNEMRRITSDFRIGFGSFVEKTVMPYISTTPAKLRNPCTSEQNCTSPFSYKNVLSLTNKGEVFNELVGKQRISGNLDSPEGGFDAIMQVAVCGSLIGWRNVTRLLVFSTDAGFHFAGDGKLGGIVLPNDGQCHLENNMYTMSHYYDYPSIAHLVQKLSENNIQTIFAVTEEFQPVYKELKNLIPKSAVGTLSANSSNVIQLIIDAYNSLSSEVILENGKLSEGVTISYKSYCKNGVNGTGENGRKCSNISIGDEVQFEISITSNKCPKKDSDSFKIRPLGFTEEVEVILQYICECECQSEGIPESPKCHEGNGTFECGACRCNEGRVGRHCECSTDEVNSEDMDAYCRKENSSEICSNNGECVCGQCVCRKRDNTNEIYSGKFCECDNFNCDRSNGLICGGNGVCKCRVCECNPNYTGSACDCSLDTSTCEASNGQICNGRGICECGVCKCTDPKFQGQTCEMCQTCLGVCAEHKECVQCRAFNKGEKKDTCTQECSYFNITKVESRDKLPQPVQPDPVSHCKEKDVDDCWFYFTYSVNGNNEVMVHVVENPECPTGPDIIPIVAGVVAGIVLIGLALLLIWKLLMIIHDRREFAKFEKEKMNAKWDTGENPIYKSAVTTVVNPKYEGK
# Chain of PTBP1, P26599 (P26599 whole entry): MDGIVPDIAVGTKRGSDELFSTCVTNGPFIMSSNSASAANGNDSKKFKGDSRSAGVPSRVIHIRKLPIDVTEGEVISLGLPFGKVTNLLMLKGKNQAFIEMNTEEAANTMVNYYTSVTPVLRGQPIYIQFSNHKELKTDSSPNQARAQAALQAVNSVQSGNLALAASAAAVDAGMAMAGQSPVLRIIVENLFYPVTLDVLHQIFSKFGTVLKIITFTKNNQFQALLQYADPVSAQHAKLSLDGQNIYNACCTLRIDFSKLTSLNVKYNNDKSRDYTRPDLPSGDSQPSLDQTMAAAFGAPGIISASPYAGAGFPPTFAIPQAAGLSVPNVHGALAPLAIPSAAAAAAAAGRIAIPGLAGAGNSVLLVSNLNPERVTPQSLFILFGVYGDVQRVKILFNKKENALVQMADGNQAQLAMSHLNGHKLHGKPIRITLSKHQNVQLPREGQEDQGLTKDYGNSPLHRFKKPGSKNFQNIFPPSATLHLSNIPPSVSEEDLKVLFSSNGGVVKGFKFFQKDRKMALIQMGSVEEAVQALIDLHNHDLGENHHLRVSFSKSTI
# Chain of FBL, P22087 (P22087 whole entry): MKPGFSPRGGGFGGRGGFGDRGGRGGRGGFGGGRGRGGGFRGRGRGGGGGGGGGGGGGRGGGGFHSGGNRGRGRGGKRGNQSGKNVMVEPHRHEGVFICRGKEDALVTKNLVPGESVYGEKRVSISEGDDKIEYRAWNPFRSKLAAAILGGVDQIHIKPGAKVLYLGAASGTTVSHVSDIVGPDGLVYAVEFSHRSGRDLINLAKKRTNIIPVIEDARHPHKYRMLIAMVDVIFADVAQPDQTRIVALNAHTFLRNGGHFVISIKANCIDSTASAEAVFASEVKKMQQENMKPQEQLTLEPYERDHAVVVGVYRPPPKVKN
# Chain of PRPF6, O94906 (O94906 whole entry): as the sequence (O94906 whole entry) above
# Chain of RPN1, P04843 (P04843 whole entry): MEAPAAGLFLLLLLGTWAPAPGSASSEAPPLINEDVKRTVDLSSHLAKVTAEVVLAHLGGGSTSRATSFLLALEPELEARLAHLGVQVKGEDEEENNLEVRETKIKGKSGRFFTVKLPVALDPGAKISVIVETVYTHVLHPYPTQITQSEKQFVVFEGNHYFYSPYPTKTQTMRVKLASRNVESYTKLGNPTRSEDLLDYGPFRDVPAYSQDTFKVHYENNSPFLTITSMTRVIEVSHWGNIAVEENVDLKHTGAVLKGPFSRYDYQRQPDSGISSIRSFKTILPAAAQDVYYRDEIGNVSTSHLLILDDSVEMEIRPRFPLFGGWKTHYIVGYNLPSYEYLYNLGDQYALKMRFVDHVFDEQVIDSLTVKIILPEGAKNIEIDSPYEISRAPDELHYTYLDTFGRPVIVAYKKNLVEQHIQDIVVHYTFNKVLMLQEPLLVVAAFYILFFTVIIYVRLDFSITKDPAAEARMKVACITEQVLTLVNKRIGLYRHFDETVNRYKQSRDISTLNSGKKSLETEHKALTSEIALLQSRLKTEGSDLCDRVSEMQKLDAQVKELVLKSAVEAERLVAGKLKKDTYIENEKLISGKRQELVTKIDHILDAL
# Chain of SF3B3, Q15393 (Q15393 whole entry): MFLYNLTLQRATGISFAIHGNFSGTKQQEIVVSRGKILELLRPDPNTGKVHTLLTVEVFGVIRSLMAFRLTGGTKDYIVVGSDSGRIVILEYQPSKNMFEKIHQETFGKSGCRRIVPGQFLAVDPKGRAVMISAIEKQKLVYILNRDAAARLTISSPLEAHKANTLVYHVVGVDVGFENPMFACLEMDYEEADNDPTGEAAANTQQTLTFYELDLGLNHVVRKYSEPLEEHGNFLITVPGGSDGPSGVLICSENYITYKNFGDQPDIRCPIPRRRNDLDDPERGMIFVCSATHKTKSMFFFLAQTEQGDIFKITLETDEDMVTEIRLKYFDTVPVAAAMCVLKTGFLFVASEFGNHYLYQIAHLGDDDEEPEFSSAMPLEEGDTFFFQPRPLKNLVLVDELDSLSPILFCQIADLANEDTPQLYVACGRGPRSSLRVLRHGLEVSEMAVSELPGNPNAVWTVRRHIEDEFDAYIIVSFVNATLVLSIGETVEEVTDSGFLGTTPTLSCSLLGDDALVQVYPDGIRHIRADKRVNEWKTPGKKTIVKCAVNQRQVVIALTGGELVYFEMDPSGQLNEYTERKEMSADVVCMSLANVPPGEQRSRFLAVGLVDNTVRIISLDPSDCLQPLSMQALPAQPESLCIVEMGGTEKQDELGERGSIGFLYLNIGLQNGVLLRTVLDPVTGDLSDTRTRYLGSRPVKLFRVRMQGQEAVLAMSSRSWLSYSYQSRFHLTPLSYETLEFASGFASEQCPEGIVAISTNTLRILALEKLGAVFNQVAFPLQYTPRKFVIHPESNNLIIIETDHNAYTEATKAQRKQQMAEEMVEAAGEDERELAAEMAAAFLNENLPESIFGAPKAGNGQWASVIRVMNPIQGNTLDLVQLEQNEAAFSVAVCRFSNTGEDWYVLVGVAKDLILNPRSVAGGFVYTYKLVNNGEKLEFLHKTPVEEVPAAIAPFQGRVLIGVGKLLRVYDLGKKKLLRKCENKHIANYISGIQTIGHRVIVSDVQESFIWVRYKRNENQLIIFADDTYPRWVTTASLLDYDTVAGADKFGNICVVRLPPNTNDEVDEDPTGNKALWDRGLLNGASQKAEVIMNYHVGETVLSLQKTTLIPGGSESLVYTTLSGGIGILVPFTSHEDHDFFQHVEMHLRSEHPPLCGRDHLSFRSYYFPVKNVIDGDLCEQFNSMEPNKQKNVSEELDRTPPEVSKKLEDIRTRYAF
substance,measurement,setting,value
"ETFB, P38117",cross-linked residues,[1],K238 - K625
"ITGAV, P06756",cross-linked residues,[2],K718 - K519
"FH, P07954",cross-linked residues,[3],K223 - K239
"UBR4, Q5T4S7",cross-linked residues,[4],S4031 - K300
"ITGB1, P05556",cross-linked residues,[5],S689 - K897
same,cross-linked residues,[6],K202 - T143
same,cross-linked residues,[7],K678 - K514
same,cross-linked residues,[8],K692 - K121
"IDH3B, O43837",cross-linked residues,[9],K114 - K200
"PTBP1, P26599",cross-linked residues,[10],K454 - K239
same,cross-linked residues,[11],K454 - K467
same,cross-linked residues,[12],K436 - K309
"PDHA1, P08559",cross-linked residues,[3],K313 - K239
"MCM4, P33991",cross-linked residues,[13],K814 - K807
same,cross-linked residues,[14],K858 - K702
"ALDH2, P05091",cross-linked residues,[3],K378 - K239
"ETHE1, O95571",cross-linked residues,[3],K66 - K239
"RPN1, P04843",cross-linked residues,[15],K176 - K246
same,cross-linked residues,[16],K187 - K460
same,cross-linked residues,[17],K258 - K695
same,cross-linked residues,[18],K258 - K773
"GTPBP4, Q9BZE4",cross-linked residues,[19],K187 - K163
same,cross-linked residues,[20],K522 - K128
"PMPCB, O75439",cross-linked residues,[21],K219 - K286
"LRPPRC, P42704",cross-linked residues,[22],K868 - K571
"RPL27, P61353",cross-linked residues,[23],K59 - T987
same,cross-linked residues,[24],K59 - K36
same,cross-linked residues,[25],K93 - K39
"PRKCSH, P14314",cross-linked residues,[26],K436 - K161
"HNRNPM, P52272",cross-linked residues,[27],K381 - K323
"MYH9, P35579",cross-linked residues,[28],K1459 - K81
same,cross-linked residues,[29],K1867 - K1727
"RPL6, Q02878",cross-linked residues,[30],K100 - K590
"BMS1, Q14692",cross-linked residues,[31],S398 - K689
"SMC2, O95347",cross-linked residues,[32],K177 - K152
"NCBP2, P52298",cross-linked residues,[33],K7 - K17
"ATP1A1, P05023",cross-linked residues,[34],K444 - K280
"NDUFA7, O95182",cross-linked residues,[35],S32 - K101
"NDUFA2, O43678",cross-linked residues,[36],K98 - K531
"NIPSNAP2, O75323",cross-linked residues,[37],K148 - K279
"DDX54, Q8TDD1",cross-linked residues,[38],Y763 - K436
"FBL, P22087",cross-linked residues,[39],K102 - K121
same,cross-linked residues,[40],K102 - K647
same,cross-linked residues,[41],K102 - K197
"RPL7A, P62424",cross-linked residues,[42],K125 - K138
same,cross-linked residues,[43],K125 - K157
same,cross-linked residues,[25],K20 - K39
"TMED10, P49755",cross-linked residues,[44],K140 - K281
"NUP98, P52948",cross-linked residues,[45],K1749 - K1096
same,cross-linked residues,[46],K563 - K1881
"NUP62, P37198",cross-linked residues,[47],K371 - K288
"NUP155, O75694",cross-linked residues,[48],K1069 - K243
"P4HB, P07237",cross-linked residues,[49],K65 - K442
same,cross-linked residues,[50],K71 - K494
same,cross-linked residues,[51],S32 - K186
"P4HA2, O15460",cross-linked residues,[52],K300 - K409
"RPL35, P42766",cross-linked residues,[53],K43 - K238
"DNAJC19, Q96DA6",cross-linked residues,[54],K93 - K82
"PCCA, P05165",cross-linked residues,[55],K648 - K60
"EIF3J, O75822",cross-linked residues,[56],K117 - K172
"AGR2, O95994",cross-linked residues,[57],K95 - K245
"EEF2, P13639",cross-linked residues,[58],S48 - K150
"HSP90B1, P14625",cross-linked residues,[58],K633 - K150
"SF3B3, Q15393",cross-linked residues,[59],K137 - K13
same,cross-linked residues,[60],K137 - K17
"CLPX, O76031",cross-linked residues,[61],K98 - K60
"POLR1A, O95602",cross-linked residues,[62],K252 - K170
"DHX16, O60231",cross-linked residues,[63],K291 - K212
"PRPF6, O94906",cross-linked residues,[64],K408 - K471
same,cross-linked residues,[65],K137 - K670
same,cross-linked residues,[66],K137 - K459
"PRPF4, O43172",cross-linked residues,[67],K216 - K737
